An excerpt weighted towards active compounds, which were near 4% of everything screened.
Gli-Sufu antag: Gli-Sufu pathway antagonism | inhibition, % at 5 µM | Sufu-KO-LIGHT fibroblasts, Gli luciferase reporter luminescence | hit rate 0.74% among 340,000;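 active = inhibition above about 55%, limit read from the data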;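 also: 0% = DMSO-treated cells and 100% = wells with medium but no cells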
Mdm2 MdmX PPI: disrupts the human Mdm2-MdmX interaction | O15151+Q00987 | SaOS-2 split-luciferase Mdm2/MdmX complementation, luminescence | inhibition, % at 8 µM | hit rate 3% among 330,000 | AID 485346;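 active = inhibition of at least 50% at 8 µM in the primary screen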
697 NFkB inh: lowers PMA/ionomycin-induced NF-kB signal in 697 B cells; 697 B-cell NF-kB luciferase reporter, 16 h; inhibition, % at 4 µM; hit rate 0.33% among 330,000; AID 435022; in the data active = inhibition above about 35%
Beta cell apopt: beta cell apoptosis inhibition; INS-1E cytokine-induced death, ATP luminescence, 48 h; percent of positive-control rescue, neutral wells zero; hit rate 0.8% among 300,000; protection from apoptosis, % (no concentration beside the values); AID 435005;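 active = Every replicate reaches about 75%, or at least half do and their mean reaches it too, limit read from the data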;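 also: 0% = cytokine-treated negative control wells and 100% = positive control rescue; higher means more ATP so stronger rescue from cytokine killing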
Jurkat NFkB inh: lowers PMA/ionomycin-induced NF-kB signal in Jurkat cells; inhibition, % at 4 µM; PMA/ionomycin-induced NF-kB luciferase reporter, luminescence; hit rate 0.53% among 330,000; AID 435003; in the data active = inhibition above about 50%
Jurkat NFkB conf: lowers PMA/ionomycin-induced NF-kB signal in Jurkat cells; inhibition, % at 4 µM; AID 435020; Jurkat NF-kB luciferase, 16 h; hit rate 27% among 2,700; shares compounds with Jurkat NFkB inh;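 active = inhibition reaching about 45% at 4 µM in either replicate, limit read from the data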;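 also: plate controls were PMA/ionomycin stimulated DMSO wells for no effect and unstimulated DMSO wells for full effect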
697 NFkB conf: inhibitors of the PMA/ionomycin-induced NF-kB reporter in 697 B cells, retest; shares compounds with 697 NFkB inh; 697 B-cell NF-kB luciferase, 16 h; inhibition, % at 4 µM; hit rate 35% among 2,000; in the data active = inhibition mostly above about 28%, no sharp cut-off; inactive = mostly below about 22%
Mdm2 MdmX conf: human Mdm2/MdmX binding inhibition, confirmed; shares compounds with Mdm2 MdmX PPI; luminescent assay; inhibition, % at 8 µM; hit rate 55% among 10,000; AID 489028; in the data active = inhibition above about 40%
FLuc counter: inhibits full-length luciferase, flagging false Mdm2/MdmX hits. shares compounds with Mdm2 MdmX PPI. SaOS-2 full-length luciferase counterscreen, luminescence. inhibition, % at 8 µM. hit rate 77% among 6,200;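 active = mean inhibition at 8 µM reaching about 37%, which flags the compound as non-specific, limit read from the data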;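 also: p53-null SaOS-2 cells with luciferase driven by a doxycycline-inducible promoter; compound on cells about two nights before reading with doxycycline added after day one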
The depositor's hits bear a star; i = inactive; . = not tested or not shown.

SMILES	Gli-Sufu antag	Mdm2 MdmX PPI	697 NFkB inh	Beta cell apopt	Jurkat NFkB inh	Jurkat NFkB conf	Mdm2 MdmX conf	FLuc counter	others
CC1=C/C(=N\OS(=O)(=O)c2ccccc2)C(C)=CC1=O	3	96*	-13	112*	51*	28	84*	53*
COc1ccc2oc(C(=O)Nc3nc4ccccc4[nH]3)c(C)c2c1	-111	-174	-185	28	-179	-98	.	.
O=c1c2ccccc2oc2cc(NCCCN3CCOCC3)ccc12	-32	-107	-219	4	-184	-53	.	.
Cc1cc(/C=C2\Sc3ccccc3N2C)cc(C)[n+]1CC1CCCO1 (configuration not stated)	88*	87*	36*	.	97*	41	90*	21	697 NFkB conf=0
CCOC(=O)c1[nH]c2c(c1C)C(=O)CC(c1ccc(F)cc1)C2 (configuration not stated)	39	59*	-21	37	64*	58*	54*	63*
CN(C)Cc1ccc(-c2nc3cccc4c3n2CCNC4=O)cc1	-1	58*	-11	1	57*	7	34	71*
COc1cccc2c1C(=O)c1c(O)c3c(c(O)c1C2=O)C[C@@](O)(C(=O)CO)C[C@@H]3O[C@H]1C[C@H](N)[C@H](O)[C@H](C)O1	53	99*	94*	32	90*	89*	99*	0	697 NFkB conf=77*
Cc1ccc(N2CC(C(=O)Nc3ccc(S(=O)(=O)Nc4ncccn4)cc3)CC2=O)cc1C (configuration not stated)	1	7	1	-3	11	.	.	.
CCOC(=O)c1ccc(NCc2cccnc2)cc1	-3	-1	-12	12	-38	.	.	.
COc1cccc(-c2nc(-c3cccs3)no2)c1	-64	-318	-289	-3	-163	-131	.	.	697 NFkB conf=-311
COc1ccc2c(c1OC)C(=O)N(c1cccc(C(F)(F)F)c1)C2	-61	-162	-119	5	-164	-53	.	.
CC1C/C(=C/c2ccccn2)C(=O)/C(=C/c2ccccn2)C1 (configuration not stated)	34	98*	-76	-12	91*	28	100*	51*
COc1ccc(C)cc1NC(=O)CSc1ccc(-c2ccccn2)nn1	12	54*	-5	2	53*	20	55*	52*
CC(C)(C)c1ccc(S(=O)(=O)/N=C2\C=C(NS(=O)(=O)c3ccccc3)C(=O)c3ccccc32)cc1	8	34	5	-2	-17	.	.	.
N=c1c(C(=O)NC2CCCC2)cc2c(=O)n3ccccc3nc2n1C1CCCCC1	13	11	2	2	-23	.	.	.
Cc1nc(Nc2nc3c(c(=O)[nH]2)CCC3)nc2ccccc12	-8	65*	-182	-11	85*	57*	88*	22
OC(c1cc(-c2ccc(C(F)(F)F)cc2)nc(C(F)(F)F)c1)C1CCCCN1 (configuration not stated)	-26	96*	-22	108*	52*	18	98*	52*
Nc1ncn(C2O[C@H](CO)[C@@H](O)[C@H]2O)c(=O)n1 (some centres not stated)	.	54*	-145	5	82*	90*	64*	57*
O=C(Nc1ccc2c(c1)OCO2)c1ccc(Cl)s1	-54	-184	-88	6	-155	-87	.	.
CN(C)C(CNC(=O)c1cccc(S(=O)(=O)N2CCN(c3ccccc3)CC2)c1)c1ccccc1 (configuration not stated)	29	.	.	.	.	.	.	.
CC(C)COc1ccc(-c2nnc(-c3ccco3)o2)cc1	-37	-111	-263	6	-132	.	.	.	697 NFkB conf=-139
COc1ccc(Br)cc1/C=N/NC(=O)c1cc(Br)ccc1O	.	21	3	-5	0	.	.	.
CN=c1scc(-c2ccccc2F)n1/N=C/c1ccc[nH]1	86*	94*	36*	8	70*	75*	98*	21	697 NFkB conf=42*
O=S(=O)(c1ccc(F)cc1F)N1CCN(CCO)CC1	21	.	.	.	.	.	.	.
O=Nc1c(O)[nH]c2ccc(Cl)c(Cl)c12	9	.	.	.	.	.	.	.
SMILES	Gli-Sufu antag	Mdm2 MdmX PPI	697 NFkB inh	Beta cell apopt	Jurkat NFkB inh	Jurkat NFkB conf	Mdm2 MdmX conf	FLuc counter	others
COc1ccc(OC)c(NS(=O)(=O)c2ccc(N3CCCC3=O)cc2)c1	45	72*	1	15	55*	55*	57*	83*
O=c1c2ccccc2oc2ccc(-c3ccc4[nH]ccc4c3)cc12	-85	-225	-218	3	-172	-90	.	.
CCCC[C@H]1COCCS(=O)(=O)N1Cc1ccc(Br)cc1	2	6	14	-8	11	.	.	.
CN1CCC(NCCC(c2ccc(F)cc2)c2ccc(Cl)cc2)CC1 (configuration not stated)	25	100*	19	22	72*	29	98*	59*
Nc1cccc2nc3ccccc3cc12	-15	58*	24	.	62*	-4	78*	32
Cc1ccc(-c2nc(-c3ccccn3)no2)cc1	75*	86*	26	58	69*	79*	86*	53*
Cc1[nH]c2ccccc2c1/C=N/NC(=O)c1cc(-c2ccncc2)nc2ccccc12	-1	59*	8	11	56*	12	69*	52*
COc1ccc(C2C(O)C(c3c[nH]c4ccccc34)=NN2C(=O)CCl)cc1 (configuration not stated)	86*	98*	97*	129*	100*	-2	97*	1	697 NFkB conf=-153
CC(C)(C)C(=O)/C(=C\c1ccc([N+](=O)[O-])cc1)n1cncn1	.	99*	44*	112*	76*	57*	100*	2	697 NFkB conf=50*
CCOC(=O)C(C)Oc1cccc2c(=O)n(CC(=O)NCc3ccco3)ccc12 (configuration not stated)	30	51*	-14	26	57*	43	58*	63*
N#Cc1cc2c(nc1SCc1nc3ccccc3[nH]1)CCC2	.	-226	-131	24	-169	-56	.	.
COc1ccc2nc(NC(=S)N(C)C)sc2c1	-42	-176	-319	17	-170	-52	.	.	697 NFkB conf=-226
O=C(COC(=O)C1CC(=O)N(Cc2ccccc2)C1)Nc1ccc(Cl)cc1F (configuration not stated)	-5	-30	-3	-9	-1	.	.	.
Clc1ccc(-c2nc3n(n2)Cc2ccccc2-3)cc1	-122	-165	-374	10	-116	.	.	.	697 NFkB conf=-301
CC(C)CN(CC(C)C)C(=S)NC1CCCCC1	6	15	7	-2	-2	.	.	.
